# Measurements: PubChem BioAssay (NCI)
# The panel holds about 83,000 compounds, 20% with a hit somewhere; the sample as a whole holds those more often.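 Note: values are percent growth. 100 is the growth of untreated cells, values between 100 and 0 indicate rising inhibition; between -100 and 0 indicates cell death.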 Values without a mark were called inactive. Activity calls are given as the source filed them. The calls were made as follows: active = growth percent below 10; inactive = the rest.
# Legend:
# Experiment in all cases: NCI-60 one-dose screen, 48 h (100 = growth as untreated, 0 = no growth, -100 = all killed)
# Details in all cases: 10 µM unless noted
# DU-145 prostate = system: DU-145 prostate
# K-562 leukemia = system: K-562 leukemia
# MALME-3M melanoma = system: MALME-3M melanoma
# MDA-MB-231 breast = system: MDA-MB-231 breast
# RXF 393 renal = system: RXF 393 renal
# SF-268 CNS = system: SF-268 CNS
# SF-295 CNS = system: SF-295 CNS
# SF-539 CNS = system: SF-539 CNS
# UACC-257 melanoma = system: UACC-257 melanoma
# M14 melanoma = system: M14 melanoma
# HCT-15 colon = system: HCT-15 colon
# HT29 colon = system: HT29 colon
# SNB-75 CNS = system: SNB-75 CNS
# SNB-19 CNS = system: SNB-19 CNS
# U251 CNS = system: U251 CNS
# SK-MEL-5 melanoma = system: SK-MEL-5 melanoma
# UACC-62 melanoma = system: UACC-62 melanoma
# LOX IMVI melanoma = system: LOX IMVI melanoma
# SK-MEL-28 melanoma = system: SK-MEL-28 melanoma
# PC-3 prostate = system: PC-3 prostate
Structure (SMILES),growth (DU-145 prostate),growth (K-562 leukemia),growth (MALME-3M melanoma),growth (MDA-MB-231 breast),growth (RXF 393 renal),growth (SF-268 CNS),growth (SF-295 CNS),growth (SF-539 CNS),growth (UACC-257 melanoma),growth (M14 melanoma),growth (HCT-15 colon),growth (HT29 colon),growth (SNB-75 CNS),growth (SNB-19 CNS),growth (U251 CNS),growth (SK-MEL-5 melanoma),growth (UACC-62 melanoma),growth (LOX IMVI melanoma),growth (SK-MEL-28 melanoma),growth (PC-3 prostate) [%]
O=C(CCN1CCCC1)Nc1ccc2c(NCCc3ccccc3)c3ccccc3nc2c1,-23.3% (active),-17.1% (active),-92.6% (active),-32.5% (active),-47.9% (active),-55% (active),-2.88% (active),-67.2% (active),-8.54% (active),-61.8% (active),12%,4.99% (active),-70.8% (active),-17.9% (active),-24% (active),11.2%,-55.1% (active),-68% (active),-17.4% (active),
COc1cc2nc(-c3ccc(C(F)(F)F)cc3)cc(OCCN3CCCCC3)c2cc1OC,70.9%,53.4%,74.4%,54.1%,62.4%,75.8%,77.5%,74.4%,36.6%,-11.8% (active),43.7%,46.4%,54.4%,91.1%,,70.4%,89.7%,-15.5% (active),70.2%,61.3
C=C1C(=O)O[C@H]2[C@H]1CC/C(CNC(=O)/C=C/c1ccccc1)=C\CC[C@@]1(C)O[C@@H]21,-34.3% (active),1.51% (active),-50.1% (active),-15.2% (active),-90.2% (active),48.1%,62.3%,-63.8% (active),-55.1% (active),-63.2% (active),-72.7% (active),-22.8% (active),86.8%,52.5%,46.1%,40.6%,-81.6% (active),-88% (active),-38.1% (active),
O=C(O)c1ccc(-c2nn(-c3ccc(C(F)(F)F)cc3)cc2CNc2ccc(Oc3ccccc3)cc2)cc1,95.5%,65.3%,107%,91.4%,88.4%,79.5%,72.7%,89.6%,102%,84.6%,43.2%,67%,80.6%,82.7%,67%,78.9%,77.5%,82.5%,89.1%,
CCCCOc1ccc(/C=N/Nc2cc(C)nc3ccc(Br)cc23)cc1,16.4%,-2.5% (active),-66.9% (active),48.5%,-72% (active),88.3%,-80.3% (active),-79.3% (active),96.3%,4.9% (active),-66% (active),-19.4% (active),107%,50.7%,,84.3%,87.3%,-96.9% (active),59.5%,53.3
Cc1ccc(NC(=O)Cc2ccc(/C=C/C(=O)c3ncc[nH]3)cc2)cc1,16%,8.84% (active),96.3%,56.6%,52.7%,24.7%,24%,-14.8% (active),83.4%,82.5%,11%,9.43% (active),22.2%,16.6%,7.18% (active),73.9%,66.2%,10.9%,86.9%,
CCOC(=O)/C(C#N)=C1/NNC(=Nc2cccnc2)S1,105%,99.8%,105%,98.8%,110%,100%,98.9%,102%,78.3%,95.9%,101%,98.3%,92%,95.9%,,98.6%,95.5%,95.7%,105%,88.6
CC(=O)c1ccc(NS(=O)(=O)c2cccc(C(=O)Nc3ccc(Br)cc3)c2)cc1,94.6% [25 µM],44.4% [25 µM],56.2% [25 µM],94.1% [25 µM],61.7% [25 µM],60.8% [25 µM],23.8% [25 µM],66.5% [25 µM],44.6% [25 µM],63.9% [25 µM],68.2% [25 µM],87.4% [25 µM],78.3% [25 µM],60.4% [25 µM],70.8% [25 µM],-19.8% [25 µM] (active),26.5% [25 µM],62.7% [25 µM],77.9% [25 µM],
